Bioassay records from PubChem.
TDP1 cell noCPT – qHTS for Inhibitors of human tyrosyl-DNA phosphodiesterase 1 (TDP1): qHTS in cells in absence of CPT. DT40 Tdp1-/- hTDP1 cells, no CPT, ATP luminescence, 48 h. Potency, µM (top dose mostly 46.2 µM), actives largely listed as inhibitors. actives 15% (n = 420,000). AID 686978, 2013; further: nearly all actives have a fitted effect of over 55% in size
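Chicken DT40 Tdp1-/- cells complemented with human TDP1, screened without camptothecin (DMSO vehicle only), 400 cells/well. Compounds pin-transferred, cells incubated at 37 °C for at least 48 hr. Growth read as ATP-dependent luminescence (CellTiter-Glo, 30 min at RT).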
ELG1 DNA repair – inhibitors of ELG1-dependent DNA repair in HEK293T cells; HEK293T ELG1-luciferase reporter, luminescence, 16 h; DNA damage induced by 5-fluorouridine; Potency, µM (series often up to 46.1 µM), actives largely listed as inhibitors; actives 2.3% (n = 330,000); AID 504467; further: nearly all actives have a fitted effect of over 55% in size
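Overnight (16 hr) co-exposure of 2,000 cells/well to 5-fluorouridine and compound at 37 °C preceded detection. Luciferase was quantified via ONE-Glo luminescence; loss of signal denotes inhibition.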
IL-1B inflam inh – inflammasome signaling inhibition, IL-1 beta readout | activity change, % at 57.5 µM | THP-1 LPS/ATP IL-1B secretion, AlphaLISA, 16 h; stronger effect = lower value | actives 4.7% (n = 360,000) | AID 743279; in the data active means activity change below about -50%; inconclusive means mostly about -30% to -49%
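Secreted IL-1B measured by AlphaLISA bead assay after 16 h compound exposure of THP-1 cells; compounds (final up to 57.5 uM) added 1 h before LPS (250 ng/mL) and ATP (1.25 mM) stimulation; lower signal means less secretion.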
HT1080-NT tox – kills 2HG-producing HT-1080-NT fibrosarcoma cells; HT-1080-NT fibrosarcoma viability, CellTiter-Glo ATP luminescence, 48 h; Potency, µM (titrated, usually from 46.1 µM), actives largely listed as cytotoxic; actives 1.6% (n = 360,000); AID 686970;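 further: NT is the 2HG producing partner of a matched IDH1 knockdown line; nearly all actives have a fitted effect of over 55% in size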
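A 48-hour cytotoxicity screen used HT-1080-NT cells plated 2 hours before compound delivery. ATP-based CellTiter-Glo luminescence measured viability, normalized to DMSO and no-cell controls.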
HT1080 IDH1KD tx – toxicity to HT-1080 IDH1 knockdown cells (counter line); HT-1080 IDH1 knockdown viability, ATP luminescence, 48 h; Potency, µM (highest dose often 46.1 µM), actives largely listed as cytotoxic; actives 2% (n = 360,000); AID 686971
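In this qHTS, HT-1080 cells depleted of IDH1 are exposed for 48 h at 37 °C to compound titrations. Toxicity is scored from CellTiter-Glo luminescence, with DMSO as full viability and medium alone as none.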
TDP1 cell CPT – DT40-hTDP1 cell growth loss with CPT. chicken DT40 Tdp1-/-;hTDP1 cells + 20 nM CPT, ATP luminescence, 48 h. actives 12% (n = 420,000). Potency, µM (top dose mostly 46.2 µM), hits mostly inhibitors; further: nearly all actives have a fitted effect of over 55% in size
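Chicken DT40 Tdp1-/- cells stably complemented with human TDP1 were seeded at 400 cells/well in medium containing 20 nM camptothecin, exposed to pin-transferred compounds, and grown at 37 °C for at least 48 hr. Viability was read as ATP luminescence.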
Numbers stand for hits; 0 = inactive; ? = inconclusive; - = no result given; ! = repeats disagree; [ ] = remark or other dose. Shown are actives, neighbours in structure and some others; about 19% of the full set was active somewhere. Unless noted, the call rests on the fitted dose curve; in most records, active means well fitted curve in the direction sought with a large enough effect; inconclusive means small, poorly fitted or top-dose-only effect, or another doubt; inactive means no such curve, though single readings can be large; an effect the other way counts as inactive or inconclusive.

SMILES	TDP1 cell noCPT	ELG1 DNA repair	IL-1B inflam inh	HT1080-NT tox	HT1080 IDH1KD tx	TDP1 cell CPT
CCOc1ccccc1C(=O)OCC(=O)Nc1cc(S(=O)(=O)N2CCOCC2)ccc1C	0	?	0	0	0	0
Cc1ccc(C2=NS(=O)(=O)N(C)C(C(=O)NC3CCCCC3)=C2)cc1	0	0	0	0	0	0
C=CCNC(=O)CN1CCC(n2c(C)nc3cc(C(F)(F)F)ccc32)CC1	0	0	0	0	0	0
Cc1ccc2c(=O)cc(C(=O)NCCc3ccc(S(N)(=O)=O)cc3)oc2c1	0	9.2µM	0	0	0	0
Nc1ncnc2c1ncn2C1OCC(O)C1O (stereo unspecified)	13µM	-	0	0	0	18µM
O=C(NCCN1CCCC1=O)C1CCC(=O)N(CCc2cccc(F)c2)C1 (stereo unspecified)	0	0	0	0	0	0
Oc1ccc(C[C@H]2CN([C@@H](Cc3ccccc3)CN3CCC[C@@H]3CN3C(=S)NC[C@@H]3Cc3ccccc3)C(=S)N2CC2CCCCC2)cc1	25.9µM	-	?	23.1µM	?	?
COc1ccc(CNC(=O)C2CC(=O)N(C3CCCC3)C2)cc1 (stereo unspecified)	0	0	0	0	0	0
O=C(O)c1cccc(Nc2nc(-c3ccccc3)nc3ccccc23)c1	0	0	0	0	0	0
COC(=O)CSc1ncc2c(n1)-c1ccccc1N(Cc1ccc(Cl)cc1)S2(=O)=O	0	-	-	-	-	0
N#CCc1ccc(NS(=O)(=O)c2ccc(N3CCCC3=O)cc2)cc1	?	0	0	0	0	13µM
CC/C(C)=N\N=C\c1c(O)n(CC)c2cc(C3=NNC(=O)CC3)ccc12	6.51µM	?	0	0	0	10.3µM
O=Cc1cn(-c2ccccc2)nc1-c1ccncc1	23µM	0	0	0	0	?
O=C(NC1CCCC1)c1ccc(CSc2nc3cccnc3n2Cc2cccc(F)c2)cc1	15µM	-	-	-	-	?
O=C(CCN1C(=O)/C(=C/c2ccc(Cl)cc2)SC1=S)NC1C=CS(=O)(=O)C1 (stereo unspecified)	?	?	0	0	0	0
COc1ccc(N2CCN(c3nc4c(c(=O)n(C)c(=O)n4C)n3Cc3ccccc3)CC2)cc1	?	?	0	0	0	23µM
Cc1ccccc1-n1c(SCC(N)=O)nc2sc(-c3ccccc3)cc2c1=O	18.4µM	0	0	0	0	?
COc1cccc(-c2csc(N3CCN(C(=S)Nc4ccccc4Cl)CC3)n2)c1	?	0	0	?	0	0
COc1cc2c(cc1OC)C(c1c(Cl)cccc1Cl)=NCC2	0.231µM	-	0	0	?	0.259µM
Cc1cc(C(=O)NCc2cc(C)n(C)n2)sc1-c1ccccc1	21µM	0	0	0	0	13µM
CS(=O)(=O)N(CC(=O)Nc1ccccc1C(=O)NCc1ccco1)c1ccc2c(c1)OCCO2	?	?	0	0[9.24 µM]	?	18.4µM
CC1(C)CC2/C(CO)=C/C=C/[C@](C)(O)CC[C@]21O (stereo partly specified)	0	-	-	-	-	0
Cc1c(C(=O)N2CCCCC2)nn(-c2ccc(Cl)cc2)c(=O)c1C#N	0	0	0	0	0	0
CC(Oc1ccccc1)C(=O)Nc1nnc2n1CCS2 (stereo unspecified)	0	-	-	-	-	0
CN(Cc1cccc(Cl)c1Cl)c1ccc(S(=O)(=O)N2CCCCC2)cc1[N+](=O)[O-]	21µM	0	0	0	0	?
SMILES	TDP1 cell noCPT	ELG1 DNA repair	IL-1B inflam inh	HT1080-NT tox	HT1080 IDH1KD tx	TDP1 cell CPT
CCOc1ccccc1CNC(=O)c1cc(-c2ccc(OC)cc2)nc2ccc(C(C)C)cc12	16µM	-	-	-	-	16µM
COc1ccccc1Cc1c(-c2ccc(C)cc2)nc2ccc(Cl)cn12	0.46µM	-	-102	0	0	?
CC(=O)c1cc2c(cc1NS(=O)(=O)c1ccc(C)cc1)OCCO2	21µM	0	0	?	16µM	23µM
CCCc1nn(C)c2c(=O)[nH]c(-c3cc(S(=O)(=O)N4CCN(C)CC4)ccc3OCC)nc12	0	0	0	0	0	0
O=C(NCC(c1ccc(F)cc1)N1CCOCC1)c1ccc(OCc2ccccc2)cc1 (stereo unspecified)	20.6µM	0	0	0	0	18.4µM
CCOc1ccc(C(=O)Nc2cccc(-c3nc4cccnc4s3)c2C)cc1OCC	0	-	-	-	-	0
COc1ccc(CCCc2nc3ccccc3[nH]2)cc1	?	0	0	0	0	0
CC(=C/C(=O)O)/C=C/c1ccco1	7.3µM	?	0	?	?	6.5µM
CCN(CC)S(=O)(=O)c1ccc(N2CCOCC2)c(NC(=O)CCC2CCCCC2)c1	?	?	0	0	0	20.6µM
CN(CC(=O)Nc1ccccc1Cl)CC(=O)N1CCc2ccccc21	?	0	0	0	0	?
Cc1ccc(C(=O)NCCN2C3=NC[C@H](Cc4ccc(O)cc4)N3C[C@H]2Cc2ccc(O)cc2)cc1Br	16.4µM	0	0	0	0	?
COC(=O)Cn1c(C(=O)N2CCCC2)cc2c1C[C@H]1CN(C(=O)c3ccccc3)[C@@](Cc3ccc(OC)cc3)(C(=O)OC)[C@@H]21	?	-	0	0	0	?
CCCCN(c1ccccc1)S(=O)(=O)c1cc2c3c(c1)C(C)C(=O)N3CCC2 (stereo unspecified)	29µM	-	-	-	-	10µM
Cc1ccc(S(=O)(=O)N2CCN(c3nc(-n4cccn4)nc4ccccc34)CC2)cc1	?	-	-	0	0	?
O=C(C=Cc1ccccc1Cl)c1ccccc1	16µM	-	0	23µM	?	?
CCOc1ccc2nc(NC(=O)c3ccccn3)sc2c1	0.65µM	?	-98	?	16µM	0.82µM
Cc1ccc(NC(=O)NCc2ccncc2)cc1Cl	0	?	0	0	0	0
COCCn1c(=O)c(C)nc2cncnc21	0	-	-	-	-	0
CSc1ncccc1C(=O)Nc1nc2ccc(Oc3ccccc3)cc2s1	?	?	0	0	0	21µM
COc1ccc(Cc2nc3ccccc3[nH]2)cc1OC	0	0	0	0	0	0
Cc1cc(C(=O)N(C)C)sc1-c1ccccc1	?	?	0	?	0	0
